Source: PubChem (National Center for Advancing Translational Sciences (NCATS))
KB-V1 cytotox = qHTS assay for MDR1-selective chemotherapeutics: Primary screen using the drug-selected MDR subline cells KB-V1. Potency, µM (top dose mostly 46.1 µM), usual class: cytotoxic. KB-V1 MDR cells viability, CellTiter-Glo, 72 h. 400,000 tested, 3.4% active. AID 1347076, 2019; also: % is scaled to controls: 0 for no effect and ±100 for the full control effect; nearly all actives have a fitted effect of over 60% in size
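In this primary screen, KB-V1 cells overexpressing P-gp are incubated with library compounds (lowest to highest concentration) for 72 h at 37 degrees C before a luminescent ATP viability read.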
ELG1 DNA repair = qHTS screen for small molecules that inhibit ELG1-dependent DNA repair in human embryonic kidney (HEK293T) cells expressing luciferase-tagged ELG1; HEK293T ELG1-luciferase reporter, luminescence, 16 h; DNA damage induced by 5-fluorouridine; Potency, µM (highest dose often 46.1 µM), for inactives: top-dose activity change, negative = inhibition, usual class: inhibitors; 330,000 tested, 2.3% active; also: % is scaled to controls: 0 for no effect and ±100 for the full control effect; nearly all actives have a fitted effect of over 55% in size
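HEK293T cells expressing luciferase-tagged ELG1 (2,000/well) received 5-Fluorouridine plus compound or DMSO for 16 hr at 37 °C. Luciferase was read by ONE-Glo luminescence after 30 min at room temperature.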
SW480 rerep = A quantitative high throughput screen for small molecules that induce DNA re-replication in SW480 colon adenocarcinoma cells | SW480 DNA re-replication, Hoechst DNA content imaging, 48 h | Potency, µM (doses to about 46.1 µM), without a hit: at the top dose re-replication activation, actives largely listed as activators | 340,000 tested, 1.8% active | AID 624297, 2012; also: % of control where 0% means no effect; nearly all actives have a fitted effect of over 55% in size
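DNA re-replication was detected as more nuclei of elevated Hoechst intensity after 48 hr exposure to compound (23 nL pinned per well of 250 cells).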
KB-3-1 tox = qHTS assay for MDR1-selective chemotherapeutics: Primary screen using the parental adenocarcinoma cell KB-3-1; Potency, µM (series often up to 46.1 µM), hits mostly cytotoxic; 400,000 tested, 1.4% active; KB-3-1 viability, CellTiter-Glo ATP luminescence, 72 h; AID 1347075, 2019; also: % is scaled to controls: 0 for no effect and ±100 for the full control effect; nearly all actives have a fitted effect of over 60% in size
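Luminescent ATP read-out (CellTiter-Glo) measures survival of drug-naive KB-3-1 cells after 72 h compound exposure at 37 °C. Titration series was screened from lowest to highest concentration, with DMSO vehicle plates as background controls.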
MCF10A rerep = A quantitative high throughput screen for small molecules that induce DNA re-replication in MCF 10a normal breast cells | AID 624296, 2012 | Potency, µM (top dose mostly 46.1 µM), for inactives: at the highest dose activity, positive = re-replication, most hits filed as activators | 350,000 tested, 2.9% active | MCF 10A DNA re-replication, Hoechst nuclear intensity, 48 h; also: % of control where 0% means no effect; nearly all actives have a fitted effect of over 50% in size
* = called active by the depositor; i = inactive; ? = inconclusive; . = no result shown; [ ] = dose if it differs, or a comment. In the library only some 8.1% were active in any assay of this set; here they are far more common. Calls follow the shape of the dose curve; as a rule, active = well fitted curve in the direction sought with a large enough effect; inconclusive = small, poorly fitted or top-dose-only effect, or another doubt; inactive = no such curve, though single readings can be large; an effect the other way counts as inactive or inconclusive. Potency is read from the fitted curve at half-maximal effect.

SMILES | KB-V1 cytotox | ELG1 DNA repair | SW480 rerep | KB-3-1 tox | MCF10A rerep
O=S1(=O)C=C(SCc2ccc(Cl)c(Cl)c2)Nc2ccccc21 | 14.6µM* | -12.2% | ? | ? | ?
Cc1c(C(=O)NCc2ccc3c(c2)OCO3)oc2ccc(S(=O)(=O)N3CCCC3)cc12 | i | 7.31µM* | -1.6% | i | 1.2%
C=CCn1c(NC(=O)c2ccc(C)cc2)c(C#N)sc1=N | 1.3µM* | ? | 0.8% | 5.17µM* | ?
CCOc1ccc(-c2noc(CCC(=O)O)n2)cc1 | i | ? | 4.11µM* | i | ?
COC(=O)c1ccccc1NC(=O)Nc1cccc(C)n1 | i | 6.0% | 25.1% | ? | -9.8%
Cc1cccc(N=c2oc3cc(O)ccc3cc2C(N)=O)c1 | ? | 4.61µM* | ? | i | ?
C=C(C)c1ccc(C(C)(C)NC(=O)N(Cc2ccccc2)Cc2ccco2)cc1 | i | -3.2% | 2.5% | i | 3.7%
c1ccc(-c2nnnn2-c2ccccn2)cc1 | i | . | -8.9% | i | -1.2%
CC1(C)CC(=O)C(C=NCCN2CCOCC2)=C(O)C1 | i | 6.1% | 6.51µM* | i | -4.8%
COc1cccc(C(=O)COc2cccc(NC(=O)c3cccc([N+](=O)[O-])c3)c2)c1 | ? | 13µM* | 9.9% | ? | ?
O=C(O)c1ccc(NC2=C(Cl)C(=O)c3ccccc3C2=O)cc1 | i | ? | ? | ? | ?
Cc1nc2sc(C(=O)Nc3ccccc3Cc3ccccc3)c(C)c2c(=O)[nH]1 | ? | ? | -7.2% | i | 5.8µM*
CC(C)(C)c1ccc(C(=O)N/N=C/c2cccc(Cl)c2)cc1 | 23.1µM* | ? | ? | ? | 12.7%
COc1ccc(C(=O)Nc2ccc(NC(=O)c3cccs3)cc2)cc1Cl | i | ? | -30.8% | i | -15.6%
Cc1cccc(OCC(=O)NCc2nnc3ccc(C(F)(F)F)cn23)c1C | i | 13.6% | -8.1% | i | 1.6%
COc1cc(C(=O)OCC(C)=O)cc(NC(=O)c2ccco2)c1OC | i | ? | -8.3% | i | ?
CCC(NC(=O)CCCc1ccccc1)c1ccccc1 (stereo unspecified) | 18.4µM* | 9.1% | -52.1% | i | ?
COC(=O)c1sc(NC(=O)C2c3ccccc3Oc3ccccc32)c(C(=O)OC)c1C | 11.6µM* | -22.9% | . | i | 10.5%
CC(/C=C/c1ccc(N(C)C)cc1)=N/N=C1/NC(=O)CC(C(=O)Nc2ccc(Cl)cc2)S1 (stereo unspecified) | i | ? | 20.6µM* | i | 6.51µM*
Cc1ccc2c(c1)[C@H]1[C@H](CO2)[C@H](c2ccccc2)[C@]2(C)C(=O)Nc3ccc(Cl)cc3C(=O)N12 | ? | ? | 14.6µM* | ? | ?
CCn1c(=O)c2cc(S(=O)(=O)NCCOc3ccccc3)ccc2n(CC)c1=O | i | 0.0% | -11.3% | i | -5.3%
CC1(C)SC(=S)N(NC(=O)Nc2ccccc2)C1N(O)C(=O)Nc1cccc2ccccc12 (stereo unspecified) | i | -0.1% | -104.4% | i | ?
COc1ccc(N2CCN(C(=O)c3cn(CC(C)C)c(=O)c4c3c3ccccc3n4C)CC2)cc1 | i | . | . | ? | .
COc1ccc(Nc2nc(-c3ccccc3F)nc3ccccc23)cc1OC | i | 23.1µM* | 3.9% | i | -8.5%
Cc1cc(F)ccc1C(O)c1ncc(-c2ccc3ccccc3c2)[nH]1 (stereo unspecified) | ? | . | . | i | .
Cc1nn(Cc2cccc(C(=O)N3N=C(C(F)F)CC3(O)C(F)F)c2)c(C)c1[N+](=O)[O-] (stereo unspecified) | 8.2µM* | ? | -4.2% | i | ?
CN1CCC(N(C)C(=O)c2ccc(Cl)c(S(=O)(=O)N(C)c3ccc(Cl)cc3)c2)CC1 | i | -15.5% | -8.9% | i | ?
O=C(COC(=O)c1cccc([N+](=O)[O-])c1)NCc1ccc2c(c1)OCO2 | i | 1.7% | 4.6% | i | 4.1%
C=CCNC(=O)CSc1nc2cc(C(=O)OCC)ccc2n1CC | i | 2.3% | 1.6% | i | 2.3%
